# Measurements taken from ChEMBL document CHEMBL1157539, “Thousands of chemical starting points for antimalarial lead identification” (Nature, 2010).
# Tested on: Plasmodium falciparum
# Experiment: GSK_TCMDC: Inhibition of Plasmodium falciparum 3D7 in whole red blood cells, using parasite LDH activity as an index of growth. Test compounds present at 2uM
# Format: functional
row,Compound,Inhibition
1,O=C(/C=C/c1ccc(Cl)c(Cl)c1)NCCCCCN1CCC(NC(=S)Nc2cccc(Cl)c2)CC1,99%
2,CS(=O)(=O)c1ccc(CCNCc2ccc(-c3ccc(CN(C(=O)C4CC(=O)c5ccccc54)C4Cc5ccccc5C4)cc3)nc2)cc1.O=C(O)C(F)(F)F (stereo not given),90%
3,CC1(C)N=C(N)N=C(N)N1CCc1ccccc1.Cl,93%
4,COc1ccc2[nH]ccc(=NN=Cc3ccccc3F)c2c1,100%
5,Cc1cc(-c2cnc(N)c(-c3ccc(N4CCN(C)CC4)cc3)c2)cc(C)c1O,100%
6,Nc1nc(N)c2c(Oc3cccc4ccccc34)cccc2n1,96%
7,COc1ccccc1N1CCN(Cc2c(NC(C)=O)sc(C)c2C)CC1,95%
8,CSc1ccc(CN2CCC(NC(=O)c3ccc(-c4cccc(C(F)(F)F)c4)s3)CC2)cc1.O=C(O)C(F)(F)F,90%
9,COc1cccc(NC(=O)[C@H](C)n2c(=O)[nH]c3ccccc3c2=O)c1,100%
10,COc1cc2c(cc1CCNCCCCNCCc1cc3c(cc1OC)CCCC3)CCCC2.CS(=O)(=O)O,100%
11,CS(=O)(=O)c1ccc(CNCc2ccc(-c3cccc(-c4nc5cc(F)ccc5[nH]4)c3)cc2)cc1.O=C(O)C(F)(F)F,100%
12,CCC(C)CN1CCCN(c2ccc(NC(=O)c3cccs3)cc2)CC1.O=C(O)C(F)(F)F (stereo not given),91%
13,CC(=O)O.CC(C)c1ccc(C2CCN(CCCCNC(=O)c3ccc(NC(=O)c4ccc(C(F)(F)F)cc4)cc3)CC2)c(O)c1,99%
14,CN1CCC(NCc2ccc(-c3ccc(S(=O)(=O)NCc4ccccc4)cc3)cc2)CC1.O=C(O)C(F)(F)F,99%
15,CCNC(C)(C)CN(Cc1ccc(-c2ccc(C(F)(F)F)cc2)cc1)C(=O)Cn1c(SCc2ccc(F)cc2)nc(=O)c2c1CCC2.O=C(O)C(O)C(O)C(=O)O,95%
16,O=C(Cc1c[nH]cn1)Nc1ccc(-c2ccc(-c3nc4cc(C(F)(F)F)ccc4[nH]3)s2)cc1,100%
17,COc1cc(NC(=O)c2sc(-c3ccc(Cl)cc3)cc2NC(=O)c2cccc(N(C)C)c2)ccc1OCCN1CCCC1,99%
18,Cc1nc2ccccn2c1C1(O)C(=O)Nc2c(Cl)cc(Cl)cc21 (stereo not given),95%

row,Compound,Inhibition
1,O=C(Nc1cccc(C(F)(F)F)c1)c1cccc(S(=O)(=O)NC2CCN(CC3CCCCC3)C2)c1.O=C(O)C(F)(F)F (stereo not given),100%
2,COc1ccc(C(=O)C2CCN(CCCCNC(=O)c3ccc(NC(=O)c4cc(Cl)cc(Cl)c4)cc3)CC2)cc1,100%
3,CS(=O)(=O)c1ccc(CCNCc2ccc(-c3ccc(CN(C(=O)c4cccc(C#N)c4)C4CCN(Cc5ccccc5)CC4)cc3)nc2)cc1.O=C(O)C(F)(F)F,96%
4,COc1ccc(-c2nc(NC(=O)Cc3cccc(OC)c3)sc2C)cc1,100%
5,Cc1cc(N[C@@H](CC(C)C)C(=O)NCCOc2ccccc2)nc(NCCOc2ccccc2)n1.O=C(O)C(F)(F)F,89%
6,COc1ccc(NC(=O)CCNc2cc(C)nc(NCCc3ccccc3)n2)cc1.O=C(O)C(F)(F)F,85%
7,CC(C)(C)c1ccc(C(=O)Nc2ccc3nc4c(c(N)c3c2)CCCC4)cc1.Cl,100%
8,Cc1cnc(NCC2CCCCC2)nc1N[C@@H](CC(C)C)C(=O)Nc1ccccc1.O=C(O)C(F)(F)F,96%
9,CC(C)CCNC(=O)C1Cc2c([nH]c3cc(Cl)ccc23)C2(CCN(CCc3ccccc3)CC2)N1 (stereo not given),100%
10,Cc1c(CC(=O)N(C)C2CCN(CCCCCNC(=O)/C=C/c3ccc(Cl)c(Cl)c3)CC2)sc2ccc(Cl)cc12,95%
11,O=C(Nc1cccc(-c2csc(-c3nc4ccccc4[nH]3)c2)c1)c1cccnc1,98%
12,Cc1cc(C(=O)Nc2ccc(OCc3ccccc3)cc2)on1,87%
13,CCN(CC)CCN(Cc1ccc(-c2ccc(C(F)(F)F)cc2)cc1)C(=O)Cn1c(CCc2cccc(F)c2F)c(C)c(=O)c2ccccc21.O=C(O)C(O)C(O)C(=O)O,87%
14,COc1ccc(NC(=O)Nc2nc(-c3ccc(Cl)c(C)c3)cs2)cc1N1CCN(C)CC1.Cl,99%
15,C=CCc1cccc(CN2CCC(c3cc(O)nc(-c4ccccn4)n3)CC2)c1O,91%
16,COc1ccc(NC(=O)c2c(NC(=O)c3cccs3)sc3c2CCCC3)cc1,97%
17,CN1CCN(S(=O)(=O)c2cccc(Nc3nccc(N(C)c4ccc5c(c4)nc(NC(=O)c4cccs4)n5C)n3)c2)CC1,99%
